# Only some compounds are listed: those with a hit (about 21% of all), similar ones and a draw of the others.
# Pf growth 48h = inhibits P. falciparum growth in the first generation, 48 h; P. falciparum luciferase growth in erythrocytes, 48 h; hit rate 5.9% among 310,000; Potency, µM (top dose mostly 28.7 µM), for inactives: at the top dose activity change, negative = inhibition, actives largely listed as inhibitors; active = well fitted inhibition curve with a large enough effect; inconclusive = small, poorly fitted or top-dose-only effect, or another doubt; inactive = no such curve, though single readings can be large or run the other way; also: potency is read from the fitted curve at half-maximal effect; % is scaled to controls: 0 for no effect and ±100 for the full control effect
#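 In quantitative HTS format, infected erythrocytes bearing luciferase-reporter parasites were treated for a single generation at 37 C. Luminescence after adding detection reagent served as the growth measure.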
# SARS PLpro yeast = inhibitors of SARS-CoV papain-like protease in yeast | Potency, µM (series often up to 32.9 µM), without a hit: at the top dose activity, positive = growth rescue, usual class: activators | hit rate 0.19% among 330,000 | S. cerevisiae expressing SARS-CoV PLpro, growth rescue | AID 485353; also: potency is read from the fitted curve at half-maximal effect; 0% is about no effect; nearly all actives have a fitted effect of over 55% in size
# Pf growth 96h = P. falciparum growth inhibition at 96 hour, primary screen for plastid delayed-death inhibitors | P. falciparum luciferase reporter growth, 96 h | Potency, µM (titrated, usually from 28.7 µM), without a hit: top-dose activity change, negative = inhibition, actives largely listed as inhibitors | hit rate 6.9% among 320,000 | AID 504834; active = well fitted inhibition curve with a large enough effect; inconclusive = small, poorly fitted or top-dose-only effect, or another doubt; inactive = no such curve, though single readings can be large or run the other way; also: potency is read from the fitted curve at half-maximal effect; % is scaled to controls: 0 for no effect and ±100 for the full control effect
#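 Infected RBCs, 2% Hct / 0.05% parasitemia final; luciferase-reporter P. falciparum; cpd 96 h, 37 C, 5% CO2; luciferase detection reagent; luminescence.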
# NS1 function inh = blocks influenza NS1 protein function. Potency, µM (doses to about 46.1 µM), for the others: top-dose activity, positive = more growth. hit rate 0.4% among 270,000; also: potency is read from the fitted curve at half-maximal effect; actives are rising curves; nearly all actives have a fitted effect of over 50% in size
#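 Growth recovery, yeast-based: influenza A NS1 expressed in S. cerevisiae causes slow growth, and suppressors are detected by OD600. The parent strain without NS1 is used as positive control.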
# Shiga inhibitor = blocks Shiga toxin action in Vero cells | inhibition, % at 38.7 µM | AID 2315 | hit rate 9.2% among 290,000 | Vero cells, Shiga toxin protein synthesis inhibition reporter; in the data active = inhibition mostly above about 28%, no sharp cut-off; inactive = mostly below about 43%; also: 0% is about no effect
# Cycloheximide cs = affects cycloheximide protein synthesis inhibition readout, counter-screen; cell reporter, cycloheximide protein synthesis inhibition counterscreen; max response, %; hit rate 12% among 300,000; AID 2314; in the data active = max response mostly above about 13%, no sharp cut-off; inactive = mostly below about 14%; also: read at 38.3 µM for the half of the compounds with a filed dose; 0% is about no effect
# The depositor's hits bear a star; i = inactive; ? = inconclusive; / = not tested or not shown; [ ] = dose if it differs, or a comment. Unless noted, calls follow the shape of the full dose curve.
SMILES,Pf growth 48h,SARS PLpro yeast,Pf growth 96h,NS1 function inh,Shiga inhibitor,Cycloheximide cs
CC(C)CN(C)C(=O)CCc1nnc(Cc2ccc(-c3ccccc3)cc2)o1,?,0%,?,-6%,38,22*
Cc1ccc2c(c1)cc1c(=O)n(CC(=O)NCCN3CCCC3)nc(C)n12,24%,-3%,9.3µM*,1%,1,2
CC1CN(S(=O)(=O)c2cccc(C(=O)N(CCc3ccccc3)Cc3ccccc3)c2)CC(C)O1 (stereo not drawn),2.9µM*,10%,?,/,/,/
CCOc1ccccc1C(=O)NCC(=O)N1CCN(Cc2ccc3c(c2)OCO3)CC1,?,4%,?,/,/,/
CCCNC(=S)N1CCC(C(=O)c2ccc3c(c2)OCCO3)CC1,-1%,3%,-6%,/,29,10
CC(C)CCNC(=O)C(=O)NCc1ccccc1,4%,-1%,?,5%,12,2
CS(=O)(=O)N(CC(=O)Nc1ccccc1C(=O)N1CCOCC1)c1cccc(F)c1,0%,0%,2.6µM*,10%,2,-3
O=C1/C(=C/c2ccco2)CCC1C1CCCC1 (stereo not drawn),36%,-7%,?,/,127*,53*
Cc1cc(-c2ccccc2)nc(SCc2ccc(C(=O)O)cc2)n1,7%,-7%,309%,-35%,1,-1
O=C(Nc1ccc(F)cc1)c1ccccc1F,109%,/,97%,-12%,114*,42*
O=[N+]([O-])c1ccc(/C=N/Nc2nc3ccccc3o2)cc1,129%,1%,9.3µM*,1%,48*,31*
CN(C(=O)c1ccc2c(=O)n3c(nc2c1)CCCCC3)c1cccc(Cl)c1,-19%,-2%,?,8%,23,18*
C=CCN(Cc1ccc(Cl)s1)C(=O)c1ccc(F)c(S(=O)(=O)N2CCOCC2)c1,/,0%,/,/,/,/
Cc1c(/C=N/NC(=O)c2cccnc2)c2ccccn2c1C(=O)c1ccc(F)cc1,9.3µM*,6%,5.2µM*,10%,3,-3
O=C(NCCCn1ccnc1)C(=O)NCC1OCCCN1S(=O)(=O)c1ccccc1 (stereo not drawn),0%,-4%,-9%,-9%,-9,1
Cc1ccc(CSC2=Nc3sccc3C3=NC(=O)CN23)cc1,12µM*,6%,?,21%,24,-3
O=C(COC(=O)c1ccc(O)cc1)Nc1cc(S(=O)(=O)N2CCOCC2)ccc1Cl,?,1%,4.7µM*,/,/,/
Cc1ccc(C(=O)Nc2ccc(F)cc2)cc1NC1=NC2CS(=O)(=O)CC2S1 (stereo not drawn),2%,2%,9.3µM*,-11%,-10,-3
Cc1ccc(CNC(=O)C2CCCN(S(=O)(=O)c3c(C)noc3/C=C/N(C)C)C2)cc1 (stereo not drawn),13µM*,4%,?,22%,-4,-1
Cc1ccc(S(=O)(=O)N2CCOCC2)cc1N/N=C(\C#N)c1nc2ccccc2[nH]1,?,0%,3.3µM*,?,5,9
Cc1cccnc1NC(=O)Nc1ccccc1,90%,0%,86%,-42%,49*,27*
CCc1ccc(NC(=O)Nn2cnnc2)cc1,4%,1%,24%,-8%,24,17*
COc1ccc(OC)c(NC(=O)Nc2ccc(Cl)cc2)c1,/,-16%,?,-159%,31,10
O=C(Nc1ccccc1)Nc1nnc(-c2ccccc2)s1,82%,0%,81%,4%,9,19
Cc1cccn2c(=O)c3cc(C(=O)NC4CCCC4)c(=N)n(CCCN4CCOCC4)c3nc12,2.3µM*,-2%,14%,12%,-2,-9
SMILES,Pf growth 48h,SARS PLpro yeast,Pf growth 96h,NS1 function inh,Shiga inhibitor,Cycloheximide cs
Cc1ccccc1C(=O)O/N=C(\N)c1ccncc1,-29%,6%,?,-18%,53*,61*
O=C(Nc1ccc(N2CCOCC2)cc1)c1cc2c(s1)CCCC2,-33%[1.15 µM],-2%,-2%,-3%,51,17*
COc1cccc(-c2csc(N3CCN(S(=O)(=O)c4ccc(F)cc4)CC3)n2)c1,?,-10%,-5%,1%,38,-3
COc1ccccc1CNC(=O)c1ccc(Cl)c(NC2=NC3CS(=O)(=O)CC3S2)c1 (stereo not drawn),0%,-5%,-20%,9%,15,1
Cc1ccn2cc(-c3cccc(S(=O)(=O)N4CCCCC4)c3)nc2c1,-4%,3%,?,-5%,22,21*
CCCCCCCSc1nnc(-c2ccccc2N)c(=O)[nH]1,34%,-19%,?,/,21,0
Cc1ccn2c(C(=O)NNC(=O)Nc3ccc(Cl)cc3)c(C)nc2c1,-27%,-3%,?,-10%,-7,-2
CCOc1ccc(-c2nc(C)c(C(C)=O)n2O)cc1,27%,-18%,/,-55%,16,6
C[C@H](NC(=O)Cc1cc(F)cc(F)c1)C(=O)N[C@@H](C(=O)OC(C)(C)C)c1ccccc1,/,/,/,/,-35,-6
CC(C)(C)NC(=O)CSCc1ccc(Br)cc1,0%,-1%,328%,-2%,18,9
O=[N+]([O-])c1ccc(N/N=C/c2ccc[nH]2)cc1,-23%,-68%,?,?,66*,84*
COc1cccc(N2CCN(c3ccc4nnc(CCC(=O)N5CCC(C)CC5)n4n3)CC2)c1,8.3µM*,7%,29%,1%,-4,2
Cc1cc(=O)[nH]c2nnc(-c3ccc(Cl)cc3)n12,/,-1%,81%,-1%,21,0
Cc1noc2ncnc(Sc3c(Cl)cccc3Cl)c12,/,-1%,2.3µM*,2%,-16,-1
O=C(NC(=S)N1CCCC1)c1ccccc1Cl,16%,-4%,-22%,8%,-16,0
COc1cccc(CNC(=O)CCS(=O)(=O)c2cc3c(cc2C)NC(=O)CO3)c1,0%,9%,52%,-12%,-3,-2
C[C@H](NCc1c[nH]c2ccccc12)c1ccccc1,-10%,7%,-19%,3%,/,-1
N#C/C(=C(/O)COC(=O)CCc1ccc(S(=O)(=O)N2CCOCC2)cc1)c1nc2ccccc2[nH]1,?,-10%,?,19%,45,5
CCS(=O)(=O)N1Cc2ccccc2CC1C(=O)Nc1nc2ccccc2[nH]1 (stereo not drawn),15%,-1%,51%,0%,194*,34*
C=CCNC(=O)c1c(Cl)cnn1-c1ccc(C)cc1,118%,2%,180%,-6%,69*,44*
CCC(C)[C@H](NC(=O)C1CC(=O)N(c2ccc(OC)cc2)C1)C(=O)NC1CCCC1 (stereo partly drawn),14%,-3%,?,1%,2,-5
COCc1c(C(=O)NC2CCCCC2)sc2cccc(F)c12,16%,-6%,54%,/,/,/

# Screens deposited in PubChem by National Center for Advancing Translational Sciences (NCATS).
